Reference: article PMC12820563, “FoxP3 forms a head-to-head dimer in vivo and stabilizes its multimerization on adjacent microsatellites”
The full ranking holds about 16,000 sequences; the median of “rpm ratio (pull-down/input)” is about 0.94, and the highest 2% start at about 1.7. The sample as a whole holds a higher share of the highest values than the screen did.

biological target: T1, MBP-FoxP1dN (Mus musculus, UniProt P58462 326-579); assay: PD-seq (MBP pull-down with sequencing); 20 mM Tris-HCl pH 7.5, 100 mM NaCl, 1.5 mM MgCl2, 0.4 uM protein, 0.1 uM dsDNA library, 30 min, room temperature, amylose pull-down; high values mean tight binding; settings: protein: recombinant; tags: His6-MBP; chain copies: 2; dsDNA, one strand shown
T1 sequence: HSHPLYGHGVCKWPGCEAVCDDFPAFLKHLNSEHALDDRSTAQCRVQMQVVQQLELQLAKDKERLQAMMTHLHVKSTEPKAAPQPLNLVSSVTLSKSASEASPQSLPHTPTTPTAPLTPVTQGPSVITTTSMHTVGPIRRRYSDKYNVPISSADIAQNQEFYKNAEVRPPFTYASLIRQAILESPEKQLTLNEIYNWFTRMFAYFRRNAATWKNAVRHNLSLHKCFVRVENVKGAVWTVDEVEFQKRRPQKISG
Summary of the method: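 The N-terminus-lacking fragment of mouse FoxP3 or FoxP1 carried a His6-MBP tag and was expressed in E. coli. At 0.4 µM it was incubated with 0.1 µM Klenow-filled degenerate double-stranded DNA library for 30 min at room temperature in Tris pH 7.5 buffer with NaCl and MgCl2, and complexes were caught on amylose resin, washed three times, released with proteinase K, PCR-barcoded and Illumina-sequenced. Binding is reads-per-million enrichment of pull-down over input with replicates pooled.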

| Sequence | binding signal |
| --- | --- |
| GATGATTGTTCTCCCAGCTGATGAATTACAATTATCGAGTAAACAAATTTTCCTAATCTTTCTGTTCAAGCGCCATCTAC | 1.51 RPM ratio (pull-down/input) |
| GATGATTGTTCTCCCAGCTGATGAATTGCTGTTGTCGAGTAAACAAATTTTCCTAATCTTTCTGTTCAAGCGCCATCTAC | 2.5 RPM ratio (pull-down/input) |
| GATGATTGTTCTCCCAGCTGATGAATTCAGTCGTTCGAGTAAACAAATTTTCCTAATCTTTCTGTTCAAGCGCCATCTAC | 0.873 RPM ratio (pull-down/input) |
| GATGATTGTTCTCCCAGCTGATGAATTCAACATTTCGAGTAAACAAATTTTCCTAATCTTTCTGTTCAAGCGCCATCTAC | 0.941 RPM ratio (pull-down/input) |
| GATGATTGTTCTCCCAGCTGATGAATTCTCTCTTTCGAGTAAACAAATTTTCCTAATCTTTCTGTTCAAGCGCCATCTAC | 0.917 RPM ratio (pull-down/input) |
| GATGATTGTTCTCCCAGCTGATGAATTTGTTCTTTCGAGTAAACAAATTTTCCTAATCTTTCTGTTCAAGCGCCATCTAC | 1.3 RPM ratio (pull-down/input) |
| GATGATTGTTCTCCCAGCTGATGAATTCTGTATATCGAGTAAACAAATTTTCCTAATCTTTCTGTTCAAGCGCCATCTAC | 1.67 RPM ratio (pull-down/input) |
| GATGATTGTTCTCCCAGCTGATGAATTCCCTGATTCGAGTAAACAAATTTTCCTAATCTTTCTGTTCAAGCGCCATCTAC | 0.807 RPM ratio (pull-down/input) |
| GATGATTGTTCTCCCAGCTGATGAATTTTTTGCCTCGAGTAAACAAATTTTCCTAATCTTTCTGTTCAAGCGCCATCTAC | 0.956 RPM ratio (pull-down/input) |
| GATGATTGTTCTCCCAGCTGATGAATTAAATGCGTCGAGTAAACAAATTTTCCTAATCTTTCTGTTCAAGCGCCATCTAC | 1.43 RPM ratio (pull-down/input) |
| GATGATTGTTCTCCCAGCTGATGAATTCGAAGGATCGAGTAAACAAATTTTCCTAATCTTTCTGTTCAAGCGCCATCTAC | 0.845 RPM ratio (pull-down/input) |
| GATGATTGTTCTCCCAGCTGATGAATTGTTTTGCTCGAGTAAACAAATTTTCCTAATCTTTCTGTTCAAGCGCCATCTAC | 1.95 RPM ratio (pull-down/input) |
| GATGATTGTTCTCCCAGCTGATGAATTGGAATATTCGAGTAAACAAATTTTCCTAATCTTTCTGTTCAAGCGCCATCTAC | 0.93 RPM ratio (pull-down/input) |
| GATGATTGTTCTCCCAGCTGATGAATTCTCACAGTCGAGTAAACAAATTTTCCTAATCTTTCTGTTCAAGCGCCATCTAC | 0.875 RPM ratio (pull-down/input) |
| GATGATTGTTCTCCCAGCTGATGAATTATCGGTATCGAGTAAACAAATTTTCCTAATCTTTCTGTTCAAGCGCCATCTAC | 1.02 RPM ratio (pull-down/input) |
| GATGATTGTTCTCCCAGCTGATGAATTTGTGTAATCGAGTAAACAAATTTTCCTAATCTTTCTGTTCAAGCGCCATCTAC | 1.97 RPM ratio (pull-down/input) |
| GATGATTGTTCTCCCAGCTGATGAATTGTTTTTTTCGAGTAAACAAATTTTCCTAATCTTTCTGTTCAAGCGCCATCTAC | 2.25 RPM ratio (pull-down/input) |
| GATGATTGTTCTCCCAGCTGATGAATTTTCCCTCTCGAGTAAACAAATTTTCCTAATCTTTCTGTTCAAGCGCCATCTAC | 0.877 RPM ratio (pull-down/input) |
| GATGATTGTTCTCCCAGCTGATGAATTTGCCGGATCGAGTAAACAAATTTTCCTAATCTTTCTGTTCAAGCGCCATCTAC | 0.839 RPM ratio (pull-down/input) |
| GATGATTGTTCTCCCAGCTGATGAATTCTTTAGGTCGAGTAAACAAATTTTCCTAATCTTTCTGTTCAAGCGCCATCTAC | 0.821 RPM ratio (pull-down/input) |

| Sequence | binding signal |
| --- | --- |
| GATGATTGTTCTCCCAGCTGATGAATTTAACTATTCGAGTAAACAAATTTTCCTAATCTTTCTGTTCAAGCGCCATCTAC | 0.876 RPM ratio (pull-down/input) |
| GATGATTGTTCTCCCAGCTGATGAATTTTACACATCGAGTAAACAAATTTTCCTAATCTTTCTGTTCAAGCGCCATCTAC | 1.11 RPM ratio (pull-down/input) |
| GATGATTGTTCTCCCAGCTGATGAATTTTTAGTATCGAGTAAACAAATTTTCCTAATCTTTCTGTTCAAGCGCCATCTAC | 1.02 RPM ratio (pull-down/input) |
| GATGATTGTTCTCCCAGCTGATGAATTAAATCACTCGAGTAAACAAATTTTCCTAATCTTTCTGTTCAAGCGCCATCTAC | 1.09 RPM ratio (pull-down/input) |
| GATGATTGTTCTCCCAGCTGATGAATTTGAATTATCGAGTAAACAAATTTTCCTAATCTTTCTGTTCAAGCGCCATCTAC | 0.969 RPM ratio (pull-down/input) |
| GATGATTGTTCTCCCAGCTGATGAATTGGTGCCATCGAGTAAACAAATTTTCCTAATCTTTCTGTTCAAGCGCCATCTAC | 0.972 RPM ratio (pull-down/input) |
| GATGATTGTTCTCCCAGCTGATGAATTTGGTTTATCGAGTAAACAAATTTTCCTAATCTTTCTGTTCAAGCGCCATCTAC | 1.32 RPM ratio (pull-down/input) |
| GATGATTGTTCTCCCAGCTGATGAATTTCGTGTTTCGAGTAAACAAATTTTCCTAATCTTTCTGTTCAAGCGCCATCTAC | 1.02 RPM ratio (pull-down/input) |
| GATGATTGTTCTCCCAGCTGATGAATTTCTCTAGTCGAGTAAACAAATTTTCCTAATCTTTCTGTTCAAGCGCCATCTAC | 0.844 RPM ratio (pull-down/input) |
| GATGATTGTTCTCCCAGCTGATGAATTGTATATTTCGAGTAAACAAATTTTCCTAATCTTTCTGTTCAAGCGCCATCTAC | 1.52 RPM ratio (pull-down/input) |
| GATGATTGTTCTCCCAGCTGATGAATTTTTATGTTCGAGTAAACAAATTTTCCTAATCTTTCTGTTCAAGCGCCATCTAC | 1.37 RPM ratio (pull-down/input) |
| GATGATTGTTCTCCCAGCTGATGAATTATATGAGTCGAGTAAACAAATTTTCCTAATCTTTCTGTTCAAGCGCCATCTAC | 0.962 RPM ratio (pull-down/input) |
| GATGATTGTTCTCCCAGCTGATGAATTGCGCTAGTCGAGTAAACAAATTTTCCTAATCTTTCTGTTCAAGCGCCATCTAC | 1.06 RPM ratio (pull-down/input) |
| GATGATTGTTCTCCCAGCTGATGAATTATTCTGGTCGAGTAAACAAATTTTCCTAATCTTTCTGTTCAAGCGCCATCTAC | 1.04 RPM ratio (pull-down/input) |
| GATGATTGTTCTCCCAGCTGATGAATTTGTGATTTCGAGTAAACAAATTTTCCTAATCTTTCTGTTCAAGCGCCATCTAC | 1.41 RPM ratio (pull-down/input) |
| GATGATTGTTCTCCCAGCTGATGAATTGTTTCCTTCGAGTAAACAAATTTTCCTAATCTTTCTGTTCAAGCGCCATCTAC | 1.44 RPM ratio (pull-down/input) |
| GATGATTGTTCTCCCAGCTGATGAATTGTTTTTGTCGAGTAAACAAATTTTCCTAATCTTTCTGTTCAAGCGCCATCTAC | 2.31 RPM ratio (pull-down/input) |
| GATGATTGTTCTCCCAGCTGATGAATTTATTGATTCGAGTAAACAAATTTTCCTAATCTTTCTGTTCAAGCGCCATCTAC | 1.86 RPM ratio (pull-down/input) |
| GATGATTGTTCTCCCAGCTGATGAATTGAGATCATCGAGTAAACAAATTTTCCTAATCTTTCTGTTCAAGCGCCATCTAC | 0.904 RPM ratio (pull-down/input) |
| GATGATTGTTCTCCCAGCTGATGAATTAGTATTATCGAGTAAACAAATTTTCCTAATCTTTCTGTTCAAGCGCCATCTAC | 1.75 RPM ratio (pull-down/input) |
